About 83,000 compounds went through this panel and 20% of them were active in at least one assay; those are over-represented in the sample as a whole.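 Results are percent growth after 48 hours of single-concentration exposure. 100 means growth as in untreated cells, lower positive values show inhibition; negative values down to -100 show cell death.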 Unmarked numbers belong to inactive results. Activity calls are given as the source filed them. Rule for the calls: active = growth percent below 10; inactive = the rest.
What was measured:
Assay in all cases: NCI-60 one-dose screen, 48 h (100 = growth as untreated, 0 = no growth, -100 = all killed)
Settings in all cases: 10 µM unless noted
HCT-15 colon = tested on: HCT-15 colon
HT29 colon = tested on: HT29 colon
SNB-75 CNS = tested on: SNB-75 CNS
SNB-19 CNS = tested on: SNB-19 CNS
U251 CNS = tested on: U251 CNS
PC-3 prostate = tested on: PC-3 prostate
SK-MEL-5 melanoma = tested on: SK-MEL-5 melanoma
UACC-62 melanoma = tested on: UACC-62 melanoma
LOX IMVI melanoma = tested on: LOX IMVI melanoma
SK-MEL-28 melanoma = tested on: SK-MEL-28 melanoma
SK-MEL-2 melanoma = tested on: SK-MEL-2 melanoma
EKVX NSCLC = tested on: EKVX NSCLC
SN12C renal = tested on: SN12C renal
UO-31 renal = tested on: UO-31 renal
TK-10 renal = tested on: TK-10 renal
ACHN renal = tested on: ACHN renal
CAKI-1 renal = tested on: CAKI-1 renal
A498 renal = tested on: A498 renal
MOLT-4 leukemia = tested on: MOLT-4 leukemia
CCRF-CEM leukemia = tested on: CCRF-CEM leukemia

| SMILES | growth (HCT-15 colon) | growth (HT29 colon) | growth (SNB-75 CNS) | growth (SNB-19 CNS) | growth (U251 CNS) | growth (PC-3 prostate) | growth (SK-MEL-5 melanoma) | growth (UACC-62 melanoma) | growth (LOX IMVI melanoma) | growth (SK-MEL-28 melanoma) | growth (SK-MEL-2 melanoma) | growth (EKVX NSCLC) | growth (SN12C renal) | growth (UO-31 renal) | growth (TK-10 renal) | growth (ACHN renal) | growth (CAKI-1 renal) | growth (A498 renal) | growth (MOLT-4 leukemia) | growth (CCRF-CEM leukemia) [%] |
| --- | --- | --- | --- | --- | --- | --- | --- | --- | --- | --- | --- | --- | --- | --- | --- | --- | --- | --- | --- | --- |
| C=C1C(=O)O[C@H]2[C@H]1CC/C(COC(=O)NCc1ccc(Cn3c(=O)sn(-c4ccc(I)cc4)c3=O)cc1)=C\CC[C@@]1(C)O[C@@H]21 | 57% | 34.1% | 81.6% | 107% | 83.6% | 77.5% | 98.3% | 81.2% | 69.4% | 93.9% | 89.7% | 98.4% | 79.1% | 54.4% | 79.9% | 69.7% | 71.5% | 87.7% | 5.6% (active) |  |
| NS(=O)(=O)c1ccc(C(=O)NN2C(=O)c3ccccc3C2=O)cc1 | 107% | 111% | 74.8% | 102% | 106% | 105% | 103% | 102% | 103% | 113% | 116% | 105% | 104% | 89.9% | 103% | 112% | 94% | 73.3% | 107% | 107 |
| Cc1cccc(NC(=O)N/C(N)=N/c2nc3ccccc3s2)c1 | 23% | 11.3% | 4.63% (active) | 42.3% | 28.9% | 34.2% | 23.7% | 33.5% | 34.4% | 63% | 33% | 49.6% | 43.9% | 38.6% | 59% | 38.7% | 25% | -3.86% (active) | 35.7% |  |
| COc1cc(Cc2cc(-c3ccccc3)nn(Cc3ccccc3)c2=O)cc(OC)c1OC | 29.1% | 32.2% | 61% | 51.7% | 32.9% | 22.7% | 40.2% | 37.7% | 43.7% | 56.2% | 38.4% | 14.7% | 40.9% | 21.6% | 45.2% | 27.9% | 44.4% | 51.1% | 5.01% (active) |  |
| CC1(C)N=C(N)N=C(N)N1c1ccc(S(=O)(=O)Nc2nccs2)cc1 | 103% | 102% | 64.9% | 98.2% | 103% | 93.7% | 106% | 93.6% | 100% | 106% | 106% | 102% | 95.2% | 89.5% | 86.1% | 108% | 94.3% | 96.2% | 103% | 101 |
| Nc1nc2ccccc2c2c(=O)c3cc(Cl)ccc3sc12 | 96.8% | 102% | 91.2% | 96.1% | 98.5% | 90.7% | 96.5% | 93.4% | 103% | 109% | 106% | 91.4% | 94.9% | 86.6% | 109% | 99.8% | 87.8% | 107% | 105% |  |
| Cc1[nH]c(C(=O)Nc2ccccc2OC2CCN(CCN3CCOCC3)CC2)c(Cl)c1Cl | 83.6% | 73.7% | 76.1% | 107% | 93.3% | 78.3% | 87.9% | 108% | 86.3% | 104% | 101% | 86% | 97.7% | 51.9% | 69.7% | 94.7% | 84% | 71.6% | 72.6% |  |
| C=CCn1cc(-c2nc3ccccc3s2)c2cc(-c3ccc4c5c(cccc35)C(=O)N(CCO)C4=O)ccc21 | 94.3% | 98.2% | 98.9% | 93.1% | 97.2% | 83.7% | 96.1% | 94.9% | 95.4% | 110% | 105% | 81.3% | 89.2% | 62.7% | 138% | 94.5% | 75.2% | 113% | 91.3% | 104 |
| COc1cccc(-c2cn3nc(-c4cn(C)c5ccccc45)sc3n2)c1 | 73.7% | 91.1% | 83.1% | 91.7% | 97.7% | 94.7% | 84.2% | 77.9% | 97.6% | 95.1% | 102% | 85.9% | 92% | 71.7% | 105% | 104% | 82.6% | 87.5% | 87.5% |  |
| Cn1c2ccccc2c2c3c(c4c5cc(Br)ccc5n(C)c4c21)C(=O)N(O)C3=O | 21% | 52.6% | 38.9% | 16% | 3.06% (active) | 47% | -35.4% (active) | -4.53% (active) | -77.9% (active) | 54.3% | 56.3% | 88.5% | -53.2% (active) | 2.59% (active) | 90.3% | -23% (active) | -22.4% (active) | 103% | -21.4% (active) |  |
| COc1ccc(/C=C/C(c2cc(OC)c(OC)c(OC)c2)n2cncn2)cc1O (stereo not given) | 16.5% | 41% | 41% | 34.2% | 20.7% | 23.5% | 23.9% | 37.5% | 50.9% | 59.1% | 18.2% | 59.4% | 49.6% | 54.2% | 41.2% | 63.1% | 34.5% | 19.8% | 21.8% |  |
| COC(=O)c1c2c(c[n+]([O-])c1C)C(=O)C=C(NCc1ccccc1)C2=O | -58.8% (active) | 0.45% (active) | -97.3% (active) | -99.4% (active) | -93.1% (active) | -10.8% (active) | -100% (active) | -81.3% (active) | -74.6% (active) | -71.4% (active) | -70.8% (active) | -98.8% (active) | -91.5% (active) | -100% (active) | -82.4% (active) | -89.7% (active) | -98.2% (active) | -99.3% (active) | -44.3% (active) |  |
| COc1cc2c(c(OC)c1OC)CCC(c1cccc(C(=O)Nc3ccc(Br)cc3)c1)O2 (stereo not given) | 61% | 65.7% | 61.8% | 65.8% | 75.5% | 39.4% | 55% | 53% | 65.2% | 76.9% | 46.4% | 60.5% | 47.1% | 39.7% | 77.4% | 67.9% | 73.6% | -3.18% (active) | 25.1% | 53.3 |
| COc1cc(-c2cc(-c3ccc(Nc4nc(Nc5ccc(Cl)cc5)nc(Nc5ccc(Cl)cc5)n4)cc3)no2)cc(OC)c1OC | 81.2% | 78.8% | 74.6% | 81.6% | 73.4% | 60.1% | 61.2% | 82.1% | 73.3% | 88% | 55.2% | 67.1% | 106% | 61.6% | 108% | 78.9% | 75.4% | 68.3% | -10.3% (active) |  |
| c1cc(OCCN2CCCC2)ccc1CNc1ccc2nc(CCC3CCCCC3)[nH]c2c1 | 3.99% (active) | 7.25% (active) | 64.1% | 68.7% | 4.28% (active) | 52% | -96.5% (active) | 62.8% | -78.5% (active) | -85.3% (active) | 35.6% | 80.9% | 71.3% | 9.54% (active) | 95.1% | 60.4% | 4.69% (active) | 34.2% | 9.92% (active) | 12.7 |
| COc1ccc(Oc2ccc(/C=C/C(=O)c3cc4ccccc4oc3=O)cc2)cc1 | 80.5% | 108% | 50.2% | 91.7% | 87% | 75.3% | 92.7% | 76.7% | 70.7% | 98.6% | 102% | 94.5% | 86.1% | 48% | 147% | 91.3% | 74.8% | 121% | 57.9% | 28.1 |
